Key:
Settings in all cases: concentration: 1 μM, replicates: in singlicate; n = 1
CAMK4 = system: CAMK4
CAMKK1 = system: CAMKK1
CAMKK2 = system: CAMKK2
CASK = system: CASK
CDC2L1 = system: T1, CDC2L1
T1 construct: gene CDK11B

CDC2L2 = system: CDC2L2
CDC2L5 = system: T2, CDC2L5
T2 construct: gene CDK13

CDK11 = system: T3, CDK11
T3 construct: gene CDK19

CDK2 = system: CDK2
CDK3 = system: CDK3
CDK4-cyclinD1 = system: CDK4-cyclinD1
CDK4-cyclinD3 = system: CDK4-cyclinD3
CDK4 = system: CDK4
CDK5 = system: CDK5
CDK7 = system: CDK7
CDK8 = system: CDK8
CDK9 = system: CDK9
CDKL1 = system: CDKL1
CDKL2 = system: CDKL2
CDKL3 = system: CDKL3
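Note: KINOMEscan kinase panel screen.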

SMILES | %Inh (CAMK4) | %Inh (CAMKK1) | %Inh (CAMKK2) | %Inh (CASK) | %Inh (CDC2L1) | %Inh (CDC2L2) | %Inh (CDC2L5) | %Inh (CDK11) | %Inh (CDK2) | %Inh (CDK3) | %Inh (CDK4-cyclinD1) | %Inh (CDK4-cyclinD3) | %Inh (CDK4) | %Inh (CDK5) | %Inh (CDK7) | %Inh (CDK8) | %Inh (CDK9) | %Inh (CDKL1) | %Inh (CDKL2) | %Inh (CDKL3)
CCn1c(-c2c(N)noc2C)nc2cnccc21 [SB-737856] | 0% | 13% | 0% | 0% | 0% | 8% | 98.8% | 7% | 0% | 0% | 0% | 9% | 0% | 8% | 0% | 0% | 0% | 17% | 22% | 0%
COc1ccc(CSc2nnc(-c3ccc4c(c3)CCO4)o2)cc1 | 0% | 1% | 15% | 0% | 0% | 0% | 90% | 0% | 0% | 0% | 0% | 0% | 0% | 0% | 0% | 0% | 0% | 0% | 0% | 0%
Cl.Cl.Cl.N#Cc1ccc(CCNc2nccc(-c3cccc(CN4CCNCC4)c3)n2)cc1 [GSK2137462] | 1% | 35% | 22% | 0% | 0% | 6% | 0% | 0% | 0% | 0% | 0% | 24% | 0% | 0% | 69% | 0% | 22% | 2% | 6% | 0%
Cc1c(Cn2c3ccccc3n3c(=O)cc(N4CCOCC4)nc23)cccc1C(F)(F)F [GSK2306394] | 8% | 69% | 5% | 0% | 100% | 0% | 0% | 0% | 0% | 0% | 0% | 0% | 0% | 0% | 0% | 0% | 100% | 0% | 16% | 0%
